# Laboratory results as given in PubChem BioAssay (NCATS).
# Results filed as inconclusive are left out. The list shows a part of the results. A call without a number means that no potency is given here. The source made the active and inactive calls. Unless noted, calls follow the shape of the dose curve; as a rule, active = well fitted curve in the direction sought with a large enough effect; inconclusive = small, poorly fitted or top-dose-only effect, or another doubt; inactive = no such curve, though single readings can be large; an effect the other way counts as inactive or inconclusive.
# Columns and labels:
# [1] = biological target: alpha-glucosidase (Oryza sativa, rice) (UniProt Q653V4); assay: Counterscreen for Glucocerebrosidase Inhibitors: qHTS Assay for Rice alpha-Glucosidase at pH 5.0 (AID 997)
# How it was run: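 Endpoint fluorogenic assay at pH 5.0: compounds (0.7 nM to 77 uM) titrated against 4 nM rice enzyme and 400 uM 4-MU-alpha-glucoside for 20 min at room temperature; NaOH/glycine stop, read ex 365/em 440 nm, Hill-fitted AC50.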
# [2] = Validation of Assay for Modulators of Lamin A Splicing (AID 1459; active = well fitted curve in the direction sought with a large enough effect in the signal ratio; the % refers to the signal ratio;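 also: cells exposed to compound for two days before reading; ratio rise marks activators and ratio drop marks inhibitors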)
# How it was run: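 Readout: ratio of GFP (500-530 nm) to RFP (575-640 nm) total object intensity by 488 nm laser-scanning cytometry after 48 hrs. Cells were HeLa S3 clones carrying lamin A-EGFP minigene plus DsRed2 viability reporter; vehicle 0.5% DMSO final.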
# [3] = biological target: DNA repair nuclease/redox regulator APEX1 (Homo sapiens) (UniProt P27695); assay: qHTS Validation Assay for Inhibitors of the Human Apurinic/apyrimidinic Endonuclease 1 (APE1) (AID 1705; also: potency is read from the fitted curve at half-maximal effect)
# Chain of DNA repair nuclease/redox regulator APEX1 (Homo sapiens) (P27695 whole entry, looked up): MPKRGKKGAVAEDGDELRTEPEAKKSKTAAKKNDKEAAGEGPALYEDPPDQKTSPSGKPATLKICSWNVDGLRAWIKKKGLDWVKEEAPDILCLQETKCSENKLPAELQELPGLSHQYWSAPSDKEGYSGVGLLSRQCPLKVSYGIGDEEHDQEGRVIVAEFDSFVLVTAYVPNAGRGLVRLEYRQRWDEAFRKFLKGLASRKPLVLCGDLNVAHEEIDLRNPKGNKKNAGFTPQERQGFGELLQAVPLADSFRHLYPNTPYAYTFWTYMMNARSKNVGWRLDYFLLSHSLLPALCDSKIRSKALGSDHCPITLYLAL
# How it was run: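 Read-out: TAMRA fluorescence (525 nm ex, 598 nm em) from cleavage of a quenched THF abasic-site duplex, 50 nM final; activity taken as intensity change between third and first of three reads 60 s apart.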
# [4] = Counterscreen for APE1 Inhibitors: Fluorescent Dye Displacement Validation Assay (AID 1707)
# How it was run: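 Reaction mixture of 250 nM Thiazole Orange and 50 nM double-stranded abasic-site DNA was dispensed, compounds were pin-transferred, and fluorescence was read at endpoint (480 nm ex, 540 nm em). Reduced fluorescence indicated dye displacement by DNA binding.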
# [5] = qHTS for differential inhibitors of proliferation of Plasmodium falciparum line 7G8 (AID 1815);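 also: parasite growth measured after three days of incubation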; also: potency is read from the fitted curve at half-maximal effect
# [6] = qHTS for differential inhibitors of proliferation of Plasmodium falciparum line GB4 (AID 1816); details: Potency: Plasmodium falciparum GB4 proliferation inhibition;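 also: parasite growth measured after 72 h incubation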; also: potency is read from the fitted curve at half-maximal effect
# [7] = qHTS for differential inhibitors of proliferation of Plasmodium falciparum line 3D7 (AID 1876); also: potency is read from the fitted curve at half-maximal effect
# [8] = qHTS for differential inhibitors of proliferation of Plasmodium falciparum line D10 (AID 1877);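 also: parasites grown with compound for 72 h before DNA staining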; also: potency is read from the fitted curve at half-maximal effect
# [9] = qHTS for differential inhibitors of proliferation of Plasmodium falciparum line Dd2 (AID 1882); details: Potency: Plasmodium falciparum Dd2 proliferation inhibition; also: nearly all actives have a fitted effect of over 65% in size; also: potency is read from the fitted curve at half-maximal effect
# How it was run: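 SYBR Green DNA fluorescence (ex 485, em 535 nm) after overnight lysis quantifies parasite growth; compound exposure lasted 72 h at 37 C on infected red cells at 2.5% hematocrit, 0.3% parasitemia (final). Artemisinin 0.29 uM and vehicle wells define normalization.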
# [10] = qHTS for differential inhibitors of proliferation of Plasmodium falciparum line HB3 (AID 1886); details: Potency: Plasmodium falciparum HB3 proliferation inhibition;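 also: parasites grown with compound for 72 h before SYBR Green readout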; also: potency is read from the fitted curve at half-maximal effect
# [11] = biological target: Ferritin light chain (Equus caballus) (UniProt P02791); assay: qHTS Validation Assay for Identification of Novel General Anesthetics (AID 2323); also: series mostly up to about 77 µM
# Chain of Ferritin light chain (Equus caballus) (P02791 2-175 limits assumed): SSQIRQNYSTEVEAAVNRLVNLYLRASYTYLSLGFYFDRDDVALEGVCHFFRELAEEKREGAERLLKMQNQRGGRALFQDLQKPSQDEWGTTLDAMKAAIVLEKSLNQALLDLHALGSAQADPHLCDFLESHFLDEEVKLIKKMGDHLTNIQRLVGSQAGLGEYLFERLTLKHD
# How it was run: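 10 uM horse-spleen apoferritin + 1-AMA (50% saturated, PBS); cpd pin-transferred, 10 min RT. Ex 380/Em 535 nm endpoint. Activity normalized between free 1-AMA and 1-AMA/apoferritin; 4-parameter Hill fit of concentration-response.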
# [12] = biological target: ATP-dependent DNA helicase Q1 (Homo sapiens) (UniProt P46063); assay: qHTS Validation Assay for Inhibitors of RecQ-Like Dna Helicase 1 (RECQ1) (AID 2353)
# Chain of ATP-dependent DNA helicase Q1 (Homo sapiens) (P46063 whole entry, looked up): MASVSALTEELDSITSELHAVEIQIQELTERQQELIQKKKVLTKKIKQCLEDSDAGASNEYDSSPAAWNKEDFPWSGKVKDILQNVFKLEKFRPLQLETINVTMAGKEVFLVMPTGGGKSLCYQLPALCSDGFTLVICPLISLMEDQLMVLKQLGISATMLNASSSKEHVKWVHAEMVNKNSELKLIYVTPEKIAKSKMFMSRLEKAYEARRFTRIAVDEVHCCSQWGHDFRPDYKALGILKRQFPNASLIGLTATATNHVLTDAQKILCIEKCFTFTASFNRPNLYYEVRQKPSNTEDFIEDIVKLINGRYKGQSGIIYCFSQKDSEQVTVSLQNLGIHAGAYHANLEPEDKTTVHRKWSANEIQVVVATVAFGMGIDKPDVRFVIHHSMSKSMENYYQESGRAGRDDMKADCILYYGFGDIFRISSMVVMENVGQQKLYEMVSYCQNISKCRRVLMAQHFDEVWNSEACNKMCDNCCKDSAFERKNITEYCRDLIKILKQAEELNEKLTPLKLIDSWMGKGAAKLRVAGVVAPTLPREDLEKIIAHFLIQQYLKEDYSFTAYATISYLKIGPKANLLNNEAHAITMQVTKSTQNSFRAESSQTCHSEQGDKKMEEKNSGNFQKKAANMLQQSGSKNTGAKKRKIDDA
# How it was run: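 RECQ1T1 50 nM; forked duplex (20 bp + 30-nt ss tails) 200 nM, ATP 2 mM final; pH 8.0, 2 mM MgCl2, 2.5 ug/ml poly(dI-dC); 15 min compound preincubation; discontinuous kinetic read over 2 h at RT.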
# [13] = biological target: RecQ-like DNA helicase BLM (Homo sapiens) (UniProt P54132); assay: qHTS Validation Assay for Inhibitors of Bloom's syndrome helicase (BLM) (AID 2364)
# Chain of RecQ-like DNA helicase BLM (Homo sapiens) (P54132 whole entry, looked up): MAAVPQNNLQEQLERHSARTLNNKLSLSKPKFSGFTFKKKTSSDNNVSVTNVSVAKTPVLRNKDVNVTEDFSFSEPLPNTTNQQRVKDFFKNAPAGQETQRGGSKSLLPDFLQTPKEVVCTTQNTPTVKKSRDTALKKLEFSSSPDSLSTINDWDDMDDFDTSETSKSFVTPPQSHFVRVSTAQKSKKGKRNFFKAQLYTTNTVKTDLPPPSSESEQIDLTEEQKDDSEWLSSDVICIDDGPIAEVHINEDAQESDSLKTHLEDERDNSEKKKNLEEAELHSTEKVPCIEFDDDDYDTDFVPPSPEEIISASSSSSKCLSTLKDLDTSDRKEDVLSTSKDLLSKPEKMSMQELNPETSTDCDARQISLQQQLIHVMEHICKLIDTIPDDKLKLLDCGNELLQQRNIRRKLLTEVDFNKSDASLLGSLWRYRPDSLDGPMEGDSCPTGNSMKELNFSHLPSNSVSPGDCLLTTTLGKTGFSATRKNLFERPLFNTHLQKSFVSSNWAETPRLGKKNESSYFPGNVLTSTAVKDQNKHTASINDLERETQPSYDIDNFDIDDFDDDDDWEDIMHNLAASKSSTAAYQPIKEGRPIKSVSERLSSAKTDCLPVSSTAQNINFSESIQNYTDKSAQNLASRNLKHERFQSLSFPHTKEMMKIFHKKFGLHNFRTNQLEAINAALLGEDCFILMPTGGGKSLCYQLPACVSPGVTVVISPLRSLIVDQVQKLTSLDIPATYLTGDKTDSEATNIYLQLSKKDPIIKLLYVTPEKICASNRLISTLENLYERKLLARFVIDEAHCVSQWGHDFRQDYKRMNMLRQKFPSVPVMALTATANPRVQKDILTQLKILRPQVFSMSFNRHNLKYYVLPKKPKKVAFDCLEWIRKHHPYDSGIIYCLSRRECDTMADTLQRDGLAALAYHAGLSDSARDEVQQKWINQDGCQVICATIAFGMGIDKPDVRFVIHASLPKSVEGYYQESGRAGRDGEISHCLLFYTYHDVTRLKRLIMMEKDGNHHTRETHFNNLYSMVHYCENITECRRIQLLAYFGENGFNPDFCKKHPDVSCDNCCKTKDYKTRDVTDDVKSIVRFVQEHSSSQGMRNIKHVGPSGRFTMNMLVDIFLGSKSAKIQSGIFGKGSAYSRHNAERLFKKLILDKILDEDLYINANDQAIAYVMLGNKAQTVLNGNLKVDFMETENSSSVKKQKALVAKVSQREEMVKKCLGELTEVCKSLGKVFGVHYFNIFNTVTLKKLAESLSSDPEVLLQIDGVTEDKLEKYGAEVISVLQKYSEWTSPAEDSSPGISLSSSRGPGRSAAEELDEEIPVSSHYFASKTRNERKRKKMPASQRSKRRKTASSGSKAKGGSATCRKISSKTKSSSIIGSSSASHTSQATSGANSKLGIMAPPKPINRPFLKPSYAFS
# How it was run: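 BLM 50 nM in 25 mM Tris-HCl pH 8.0, 5 mM NaCl, 2 mM MgCl2, 1 mM DTT, 0.01% Tween-20, 2.5 ug/ml poly(dI-dC); 15 min cpd preinc, RT. Start: 200 nM forked DNA + 2 mM ATP (final). TAMRA read, 2 reads 2 h apart.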
# [14] = biological target: Endonuclease 4 (Escherichia coli (strain K12)) (UniProt P0A6C1); assay: Counterscreen for APE1 Inhibitors: qHTS Validation Assay for Inhibitors of Endonuclease IV (AID 1708)
# How it was run: (§1)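 Enzyme (2 nM) + compound, 15 min RT; add 50 nM TAMRA/BHQ-2 THF-site dsDNA; kinetic read ex525/em598, 3 reads/60 s; activity = read 3 − read 1. Buffer Tris pH 7.5, 50 mM NaCl, 2 mM MgCl2, DTT, Tween-20.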
# [15] = qHTS for differential inhibitors of proliferation of Plasmodium falciparum line W2 (AID 1883); details: Potency: Plasmodium falciparum W2 proliferation inhibition;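 also: parasites grown with compound for 72 h before lysis and staining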; also: potency is read from the fitted curve at half-maximal effect
# [16] = qHTS Assay for Modulators of Human Peripheral Myelin Protein 22 (PMP22) Expression/Activity (AID 1967; active = well fitted curve in the direction sought with a large enough effect in the signal ratio; the % refers to the signal ratio)
# How it was run: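 Mouse MSC80 Schwann line, Pmp22 promoter–CBG68 reporter, EF-alpha–CBR internal control. 24h compound exposure, 37 °C/5% CO2, DMEM + 10% FBS. Readout: corrected green/red luminescence ratio, normalized to untreated cells; concentration-response curves fitted and classified.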
# [17] = biological target: Endonuclease 4 (Escherichia coli (strain K12)) (UniProt P0A6C1); assay: Counterscreen for APE1 Inhibitors: qHTS Assay for Inhibitors of Endonuclease IV (AID 2565)
# How it was run: as §1
Structure (SMILES),outcome [1],outcome [2],Potency [3],Potency [4],Potency [5],Potency [6],Potency [7],Potency [8],Potency [9],Potency [10],Potency [11],Potency [12],Potency [13],Potency [14],Potency [15],outcome [16],outcome [17]
NCCCNCCCCNCCCN,inactive,inactive,inactive,inactive,inactive,inactive,inactive,inactive,inactive,inactive,inactive,inactive,inactive,,,,
CNC(=O)c1cc2c(cn1)[nH]c1ccccc12,inactive,inactive,,inactive,12.6 µM (active),,,inactive,,,inactive,inactive,inactive,inactive,12.6 µM (active),,
O[Si](CCCN1CCCCC1)(c1ccc(F)cc1)C1CCCCC1 (stereo not given),,inactive,inactive,inactive,0.0708 µM (active),0.0398 µM (active),0.0794 µM (active),0.0282 µM (active),0.141 µM (active),0.0708 µM (active),,inactive,,,0.0631 µM (active),,
COC(=O)[C@H](NC(=O)c1cc(-c2ccccc2)nc2ccccc12)c1ccccc1,inactive,inactive,inactive,inactive,11.2 µM (active),,inactive,inactive,inactive,,inactive,,,,12.6 µM (active),,
NCC(O)(CS(=O)(=O)O)c1ccc(Cl)cc1 (stereo not given),,inactive,,inactive,inactive,inactive,inactive,inactive,inactive,inactive,inactive,inactive,,inactive,inactive,inactive,
NC/C=C\C(=O)O,inactive,inactive,,inactive,inactive,inactive,inactive,inactive,inactive,inactive,inactive,inactive,,inactive,inactive,inactive,
CCCn1c(=O)c2[nH]c(-c3ccc(S(=O)(=O)O)cc3)nc2n(CCC)c1=O,inactive,inactive,inactive,,inactive,,inactive,inactive,inactive,,,inactive,inactive,inactive,,inactive,
NC(Cc1cccc(-c2ccccc2CP(=O)(O)O)c1)C(=O)O (stereo not given),,inactive,inactive,inactive,inactive,inactive,inactive,inactive,inactive,inactive,,inactive,inactive,,inactive,inactive,
O=S(=O)(c1cccc2c(Cl)cccc12)N1CCCNCC1,inactive,inactive,,inactive,5.01 µM (active),3.16 µM (active),14.1 µM (active),,4.47 µM (active),,inactive,inactive,inactive,,1.58 µM (active),,
Cc1ccc2c(c1)C(N1CCN(C)CC1)=Nc1cccnc1N2,inactive,inactive,,inactive,,,,,,inactive,inactive,inactive,,,7.08 µM (active),inactive,
O=C(OCCN1CCOCC1)C1(c2ccccc2)CCCCC1,inactive,inactive,,inactive,,10 µM (active),,,,,inactive,inactive,inactive,,4.47 µM (active),inactive,
CCN(c1nc(N)c(C(=O)N=C(N)N)nc1Cl)C(C)C,inactive,inactive,,inactive,11.2 µM (active),7.94 µM (active),10 µM (active),11.2 µM (active),inactive,11.2 µM (active),,,inactive,inactive,7.94 µM (active),,
CC(N)(Cc1ccc(O)c(O)c1)C(=O)O (stereo not given),,inactive,,inactive,inactive,,inactive,inactive,inactive,inactive,inactive,inactive,,inactive,,,
CCCCCCCCCC(=O)NC(CN1CCOCC1)[C@H](O)c1ccccc1 (stereo not given in full),,inactive,,inactive,1.26 µM (active),2 µM (active),6.31 µM (active),12.6 µM (active),,8.91 µM (active),,inactive,,inactive,1.58 µM (active),,
O=C1C2C=CC=CC2=NC(=S)N1CCN1CCC(=C(c2ccc(F)cc2)c2ccc(F)cc2)CC1 (stereo not given),,inactive,inactive,inactive,8.91 µM (active),,,inactive,inactive,,,inactive,,,10 µM (active),,
NC1CCN(O)C1=O (stereo not given),,inactive,,inactive,inactive,inactive,inactive,inactive,inactive,inactive,inactive,,inactive,inactive,inactive,inactive,inactive
OC1(c2ccc(Cl)cc2)CCN(Cc2c[nH]c3ccccc23)CC1,inactive,inactive,inactive,inactive,,,,,,,inactive,inactive,inactive,,,,
CO/N=C(\C(=O)N[C@@H]1C(=O)N2C(C(=O)O)=C(CSc3nc(=O)c(O)nn3C)CSC12)c1csc(N)n1 (stereo not given in full),,inactive,2.24 µM (active),inactive,inactive,inactive,inactive,inactive,inactive,inactive,,,,,inactive,inactive,
c1ccc2c(c1)CC(N1CCN(c3cccc4c3OCCO4)CC1)C2,inactive,inactive,inactive,inactive,,,12.6 µM (active),inactive,,,,inactive,inactive,,5.01 µM (active),,
N#Cc1cc2nc(O)c(O)nc2cc1[N+](=O)[O-],inactive,inactive,28.2 µM (active),inactive,inactive,,inactive,inactive,,inactive,inactive,inactive,,,,inactive,
